Screening results (PubChem BioAssay)
A selection: hits, their analogues and other compounds. The true share with any hit is near 7.9%.
M1 antag – M1 muscarinic receptor (rat) antagonism. CHO-M1 cells, Fluo-4 calcium, ACh EC80 antagonist mode; stronger effect = lower value. hit rate 3.4% among 64,000. B-score at 10 µM. P08482;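 active = calcium fluorescence response, raw or row-and-column corrected B-score, differing from the plate sample mean either way at a set confidence level, mostly lower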
PLAP activator – activators of human placental alkaline phosphatase; P05187; activation fold at 20 µM; purified PLAP enzyme, luminescent substrate read-out; stronger effect = higher value; hit rate 1.2% among 96,000; in the data active = activation fold above about 2
Target sequence (P05187 whole entry, looked up): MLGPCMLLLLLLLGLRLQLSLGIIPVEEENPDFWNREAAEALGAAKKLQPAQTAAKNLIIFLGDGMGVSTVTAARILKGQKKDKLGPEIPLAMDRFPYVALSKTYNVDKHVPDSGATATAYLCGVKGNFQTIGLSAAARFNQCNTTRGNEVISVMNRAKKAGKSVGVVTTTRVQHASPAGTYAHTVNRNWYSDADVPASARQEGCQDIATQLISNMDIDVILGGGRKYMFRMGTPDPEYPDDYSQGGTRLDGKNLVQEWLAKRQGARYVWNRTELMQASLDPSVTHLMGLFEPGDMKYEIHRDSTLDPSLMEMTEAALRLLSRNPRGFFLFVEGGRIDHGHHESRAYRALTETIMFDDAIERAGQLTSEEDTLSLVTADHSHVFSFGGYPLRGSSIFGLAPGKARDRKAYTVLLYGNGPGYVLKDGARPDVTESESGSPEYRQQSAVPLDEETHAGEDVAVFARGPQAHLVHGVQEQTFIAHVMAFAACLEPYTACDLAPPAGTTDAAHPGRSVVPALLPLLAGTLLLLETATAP
Cav32 inh – blocks human Cav3.2 T-type calcium channel | O95180 | Cav3.2-expressing cells, Fluo-4 calcium fluorescence FDSS; stronger effect = lower value | B-score at 10 µM | hit rate 4% among 100,000;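 active = single-dose well whose peak fluorescence ratio is a statistical outlier from its plate by either plate-standardised score or position-corrected B-score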
M1 agonist – M1 muscarinic receptor agonism | hit rate 3% among 64,000 | B-score at 10 µM | CHO-M1 cells, Fluo-4 calcium fluorescence, agonist mode; stronger effect = higher value;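 active = fluorescence rise, raw or as B-score row- and column-corrected plate score, outside the 99.7% band of its plate's samples, either direction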
HER2 expr 66K – inhibitors of human Her2 kinase expression; SKBR-3 HER2 protein level, AlphaScreen, 18-24 h; stronger effect = lower value; hit rate 0.69% among 65,000; HER2 level % of control, % at 10 µM; P04626;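 active = HER2 level under 5% of the carrier-only control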;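 note: 100% = DMSO carrier and 0% = 500 nM PU-H71 HSP90 inhibitor; lower value means stronger loss of Her2 protein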
The depositor's hits bear a star; nt = no result given.

SMILES	M1 antag	PLAP activator	Cav32 inh	M1 agonist	HER2 expr 66K
CS(=O)(=O)c1ncc(Cl)c(C(=O)Nc2ccc(N3CCOCC3)cc2)n1	-0.26	1.2	nt	0.19	-1.6*
CCCCCn1c(CN(C)Cc2ccccc2)nc2c1c(=O)n(C)c(=O)n2C	0.16	2*	-2.9	0.091	91
CC(C)(C)n1nnnc1CN1CCN(C(c2ccccc2)c2ccccc2)CC1	nt	nt	-5.4*	nt	nt
COc1ccc(OC)c(-c2nc(C(N)=O)c3[nH]c(=O)n(-c4ccc(F)cc4)c3n2)c1	-1.2	1.5	nt	0.51	84
Cc1ccc(-n2nnnc2-c2cnc(-c3cccnc3)nc2C(F)(F)F)cc1	nt	0.9	-1.4	nt	nt
CCOC(=O)C1=C(C)N=c2s/c(=C\c3ccncc3)c(=O)n2C1c1ccc2c(c1)OCO2 (stereo not given)	-0.51	1.4	-3.4	1.8	-75*
CCN1CCc2nc(NC(=O)c3ccccc3)sc2C1	nt	0.9	nt	nt	nt
O=C(O)c1ccc(NCc2ccncc2)cc1	nt	1.3	0.057	nt	nt
C/C(=N/NC(=O)c1ccco1)c1cccc(NC(=O)c2ccc(C)o2)c1	nt	0.9	0.54	nt	nt
O=S(=O)(Nc1cccc(CCc2ccccn2)c1)c1ccc2ccccc2c1	nt	1	-4.4*	nt	nt
CCN1CCN(C(=O)CN(C)S(=O)(=O)c2ccc(OC)c(C)c2)CC1	nt	1.6	-4.1	nt	nt
O=C(CN1CCN(S(=O)(=O)c2ccccc2)CC1)NC(=O)NC1CCCCC1	nt	1.7	1	nt	nt
O=C1C(C2=C(O)c3ccccc3C2=O)=Nc2ccccc21	-0.52	1.1	-1.7	-0.014	-16*
O=C(NC1=NCCS1)C1Cc2ccccc2CN1C(=O)c1ccccc1 (stereo not given)	-0.51	2.1*	1	0.24	95
O=CN1CCN(C(C(=O)NC2CCCC2)c2ccc(Cl)cc2)CC1 (stereo not given)	-0.071	1.3	0.51	-0.12	107
CC1CN(c2nc3c(c(=O)[nH]c(=O)n3C)n2Cc2ccccc2F)CC(C)O1 (stereo not given)	1.1	1.3	0.46	-0.65	nt
CC(=O)N1CCN=C1SCc1ccc(Cl)cc1	-0.35	1.1	0.22	-0.22	122
COc1cccc(NC(=O)C(OC(=O)/C=C/c2ccc3c(c2)OCO3)c2ccccc2)c1 (stereo not given)	nt	1.1	-5.1*	nt	nt
O=C1C=C(NCCN2CCOCC2)CC(c2ccccc2)C1 (stereo not given)	nt	1.1	nt	nt	87
Cc1c(C(=O)NCC2COc3ccccc3O2)oc2ccc(S(=O)(=O)N(C)C3CCCCC3)cc12 (stereo not given)	nt	1.6	-4.3*	nt	nt
C[C@H](NC(=O)Nc1ccc2c(c1)OCCO2)C(=O)O	0.29	0.9	0.67	-0.35	98
CCc1ccc(-c2nc(CN3CCCC(C(=O)NCCc4ccc(OC)c(OC)c4)C3)c(C)o2)cc1 (stereo not given)	-1.5	1.5	-5.8*	-0.51	-23*
COc1ccc(CN(C(=O)Cc2c[nH]c3ccccc23)C(C(=O)NC2CCCCC2)c2ccc(C)o2)cc1 (stereo not given)	nt	1.5	-7.3*	nt	nt
COc1ccc(OCC(=O)N2CCN(C(=O)c3cccc(F)c3)CC2)cc1	nt	1.3	0.62	nt	nt
Cc1ccc(C2CC2c2n[nH]c(=S)n2-c2ccc(C)cc2)cc1 (stereo not given)	nt	2.1*	-0.82	nt	nt
SMILES	M1 antag	PLAP activator	Cav32 inh	M1 agonist	HER2 expr 66K
CN1CC(c2ccccc2Cl)C2(COc3ccccc3C2=O)C12C(=O)Nc1ccccc12 (stereo not given)	nt	1.3	-3.6	nt	nt
COC(=O)c1cccc(S(=O)(=O)N2CCC(C)CC2)c1	0.26	0.9	-0.45	-0.71	73
COc1ccccc1NC(=O)CCN1CCN(Cc2ccccc2)CC1	nt	2*	1.4	nt	nt
c1ccc(Cc2nc3ccccc3n2Cc2ccccc2)cc1	nt	0.9	-4.3*	nt	nt
O=C(CSc1nccn1Cc1ccccc1)Nc1nccs1	1.1	1.1	-0.62	-0.096	96
COC(=O)c1ccccc1NC(=O)CS(=O)(=O)Cc1nc(-c2ccc(C)cc2)oc1C	-1.1	1.1	-4.4	-1	78
CN1c2ccccc2C(O)=C(C(=S)Nc2ccc(F)c(Cl)c2)S1(=O)=O	nt	1.2	-11*	nt	nt
C=CCSC1=C(C#N)C(c2ccc(OCC)cc2)CC(=O)N1 (stereo not given)	-0.55	1	1.4	-0.87	66
CCCCc1sc(-c2c(C#N)c(N)nc3c2CCCCC3)cc1[N+](=O)[O-]	nt	0.8	-4.8*	nt	nt
Cc1cc(/C=N/NC(=O)c2cccs2)c(C)n1-c1ccccc1	nt	1.3	-7.9*	nt	nt
COc1ccc(CNC(=O)NS(=O)(=O)c2ccc(C)cc2)cc1	nt	nt	0.05	nt	nt
N#CC1=C(N)Oc2nc(-c3ccccc3)[nH]c2C1c1cccnc1 (stereo not given)	1.1	1	0.92	-0.033	91
Cc1cccc(NC(=S)NNC(=O)c2sccc2C)c1	nt	2.1*	0.095	nt	nt
O=C(NCc1ccc(C(F)(F)F)cc1)C1CC(c2cccc(F)c2)=NO1 (stereo not given)	nt	nt	-2.7*	nt	nt
CCOC(=O)c1c(C)nc2sc(C(=O)Nc3ccc(C(C)=O)cc3)c(N)c2c1-c1ccc(OC)cc1	nt	1.3	0.036	nt	nt
N#Cc1ccccc1Cn1c(=O)n(C2CCCC2)c(=O)c2ccccc21	nt	1.3	-5.1*	nt	nt
Cc1ccc(NC(=O)CSc2n[nH]c(-c3ccncc3)n2)cc1C	-0.058	0.9	0.31	-1	107
CC12CC(NC(=O)N1c1cccc(C(=O)N3CCN(c4ccccc4)CC3)c1)c1ccccc1O2 (stereo not given)	-0.00056	1.3	-5.4*	0	75
COc1ccc(NS(=O)(=O)c2ccc3c(c2)n(C)c(=O)n3C)cc1	nt	1	-3.8*	nt	nt
O=C(NNC(=S)NC(=O)C12CC3CC(CC(C3)C1)C2)c1ccncc1	nt	1.9	-4.3*	nt	nt
Cc1ccc(Nc2nc(N)nc(CN3CCN(Cc4ccc5c(c4)OCO5)CC3)n2)c(C)c1	0.43	1.5	-0.27	-1	98
O=c1c2cccc3c(N4CCOCC4)ccc(c32)c2nc3ccccc3n12	-0.27	1.1	nt	7.2*	52
Cn1c(C(C#N)C(=O)c2sc3ccccc3c2Cl)nc2ccccc21 (stereo not given)	0.53	1.2	-0.8	-0.56	77
C=CCNC(=O)NC(=O)COC(=O)CCCSc1nc2ccccc2[nH]1	-1.2	0.8	0.51	0.33	111
N#CC1=C(N)N2C(=C(C#N)C1c1ccccc1)Sc1ccccc12 (stereo not given)	0.56	0.7	-0.74	26	66
Cc1ccc2nc(Nc3ncc4c(n3)CCCC4=O)nc(C)c2c1	-2.7*	1	nt	0.35	99
CCOC(=O)c1c(C)nc2sc(C(=O)Nc3ccc(OC)cc3)c(N)c2c1-c1ccc(OC)cc1	nt	1.6	-4.8*	nt	nt
O=C(CS(=O)(=O)Cc1ccccc1)N1CCN(c2cccc(C(F)(F)F)c2)CC1	-1.5	0.9	-4.3*	-1.6	120
CN(C)S(=O)(=O)c1ccc(NC(=O)N2CCN(c3ccccc3)CC2)cc1	nt	1.1	nt	nt	nt
